Molecules are shown by their SMILES.
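Further: TDF is a line of transformed human dermal fibroblasts of mesenchymal origin.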

The test system of this assay is HCC1569. Briefly: H1.0 immunofluorescence intensity relative to DMSO (% of DMSO); higher = stronger H1.0 induction, active = 140 or more. Particulars: concentration: 10 µM; 24 h. In short, it runs like this:
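Six fields per well were imaged at ×10 after the cells were fixed in 3.7% formaldehyde and stained with a rabbit anti-H1.0 antibody, an AlexaFluor 647 secondary and DAPI. The HCC1569 and TDF cells had been plated at 800 per well in 384-well plates (RPMI, 10% FBS) and treated in triplicate with compounds at 10 µM for 24 h at 37 °C. The values are the median of replicates of H1.0 nuclear intensity or cell number, as percent of the plate control. Smoothing for positional effects was applied to HCC1569 data.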
For `C[Se]CCC(N)C(=O)O` (stereo not given) [Selenomethionine], the H1.0 immunofluorescence intensity was 105 (inactive).
Turning to `Cc1c(C)c2c(c(C)c1O)CCC(C)(C(=O)O)O2` (stereo not given) [Trolox], the H1.0 immunofluorescence intensity is 91.3 (inactive).
For `COc1ccc(C=Cc2cc(OC)cc(=O)o2)cc1` [Yangonin] the value was 100 (inactive).
For `CC(C)NCC(O)COc1ccc(CCOCC2CC2)cc1.Cl` (stereo not given) [Betaxolol hydrochloride] the value was 89.4 (inactive); for `CC1(C)CC=C(c2cnc3ccccc3c2)c2cc(C(=O)Nc3ccc(C(=O)O)cc3)ccc21`, 96.8 (inactive).
For `CNCCC(Oc1ccc(C(F)(F)F)cc1)c1ccccc1` (stereo not given) [Fluoxetine] the value was 135 (inactive).
Regarding `Cc1ccc(S(=O)(=O)NC(=O)NN2CCCCCC2)cc1` [Tolazamide], the H1.0 immunofluorescence intensity was 102 (inactive).
For `CC(CCc1ccc(O)cc1)NCCc1ccc(O)c(O)c1.Cl` (stereo not given) [Dobutamine hydrochloride] the value was 91 (inactive).
In the case of `COc1ccnc(CS(=O)c2nc3ccc(OC(F)F)cc3[nH]2)c1OC` (stereo not given) [Pantoprazole], the H1.0 immunofluorescence intensity was 103 (inactive).
As for `COc1cccc(/C=N/CC/N=C/c2cccc(OC)c2[O-])c1[O-].[Cl-].[Mn+2]`, the H1.0 immunofluorescence intensity is 108 (inactive).
With `O=C(CCNNC(=O)c1ccncc1)NCc1ccccc1` [Nialamide], the H1.0 immunofluorescence intensity was 100 (inactive).
On to `CN(Cc1ccc(C(C)(C)C)cc1)Cc1cccc2ccccc12` [Butenafine], for which the H1.0 immunofluorescence intensity is 100 (inactive).
For `O=Nc1ccc2oc(=O)ccc2c1` [6-Nitroso-1,2-benzopyrone] the value was 101 (inactive).
For `CN(C)c1ccc(C2Nc3ccc4ccccc4c3C3=C2C(=O)CC(C)(C)C3)cc1Br` (stereo not given) the value was 130 (inactive).
For `Cc1scc2c1N(C(=O)CN1CCN(C)CC1)c1ccccc1NC2=O.Cl.Cl` [Telenzepine.2HCl] the value was 103 (inactive).
On to `CC1C(=O)N=C2Nc3cccc(Cl)c3CN21` (stereo not given) [Quazinone], for which the H1.0 immunofluorescence intensity was 96.3 (inactive).
On to `CC(=O)c1ccc(NC2=C(Cl)C(=O)c3ccccc3C2=O)cc1` [2-(4-acetylanilino)-3-chloronaphthoquinone], for which the H1.0 immunofluorescence intensity was 178 (active).
Next, `N#Cc1cc2nc([O-])c([O-])nc2cc1[N+](=O)[O-].[Na+].[Na+]` [CNQX disodium]: 101 (inactive).
For `Cl.O=C(CCCN1CCC(O)(c2cccc(C(F)(F)F)c2)CC1)c1ccc(F)cc1` [Trifluperidol hydrochloride] the value was 105 (inactive).
Next, `CCCC(=O)NCCc1c2n(c3ccc(OC)cc13)CCCc1ccccc1-2`: 100 (inactive); `O=C(C=CC=Cc1ccc2c(c1)OCO2)N1CCCCC1` [Piperine]: 104 (inactive); `CN(C)c1ccc(O)c2c1CC1CC3C(N(C)C)C(=O)C(C(N)=O)=C(O)C3(O)C(=O)C1=C2O` (stereo not given) [Minocycline]: 88.6 (inactive).
On to `COc1cc2c(c(OC)c1OC)-c1ccc(OC)c(=O)cc1C(NC=O)CC2` (stereo not given) [N-Formyl-Deacetylcolchicine], for which the H1.0 immunofluorescence intensity is 81.9 (inactive).
Next, `CCCCC=CCCCCCCCC(=O)O` [9(Z)-Tetradecenoic acid]: 99.8 (inactive); `CC(C)CC(NC(=O)C(Cc1c[nH]c2ccccc12)NC(=O)C(Cc1ccc(O)cc1)NC(=O)C(CO)NC(=O)C(Cc1c[nH]c2ccccc12)NC(=O)C(Cc1cnc[nH]1)NC(=O)C1CCC(=O)N1)C(=O)NC(CCCN=C(N)N)C(=O)N1CCCC1C(=O)NCC(N)=O` (stereo not given) [Triptorelin]: 103 (inactive).
Next, `CC1(NC2=NS(=O)(=O)c3sc(Cl)cc3N2)CC1`: 94.7 (inactive); `NCCCC(O)(P(=O)([O-])O)P(=O)(O)O` [Alendronate]: 117 (inactive).
Next, `CNCCC(Oc1ccc(C(F)(F)F)cc1)c1ccccc1.Cl` (stereo not drawn) [S-(+)-Fluoxetine hydrochloride]: 111 (inactive).
As to `Clc1ccc(C(Cn2ccnc2)OCc2csc3c(Cl)cccc23)c(Cl)c1.O=[N+]([O-])O` (stereo not given), the H1.0 immunofluorescence intensity was 119 (inactive).
In the case of `Cc1ccc([N+](=O)[O-])cc1S(=O)(=O)N(C)N=Cc1cnc2ccc(Br)cn12`, the H1.0 immunofluorescence intensity is 104 (inactive).
In the case of `COc1ccc2cc(C(C)C(=O)O)ccc2c1` (stereo not given) [Naproxen], the H1.0 immunofluorescence intensity was 109 (inactive).
Next, `Nc1sc2c(c1C(=O)c1ccc(Cl)cc1)CCCC2`: 98.9 (inactive); `CCCCNc1ccc(C(=O)OCCN(C)C)cc1.Cl` [Tetracaine hydrochloride]: 95.8 (inactive).
For `CN1C2CCCC1CC(NC(=O)c1nn(C)c3ccccc13)C2` (stereo not given) [Granisetron] the value was 102 (inactive); for `CC(C)(C)c1ccc(C(O)CCCN2CCC(C(O)(c3ccccc3)c3ccccc3)CC2)cc1` (stereo not given) [Terfenadine], 126 (inactive); for `CCN(Cc1ccncc1)C(=O)C(CO)c1ccccc1` (stereo not given) [Tropicamide], 100 (inactive).
Turning to `Cl.c1ccc(CN2CCC3(CCCc4ccccc43)CC2)cc1` [L-687,384 hydrochloride], the H1.0 immunofluorescence intensity is 103 (inactive).
For `CC(C)(C)n1nc(-c2ccc(Cl)cc2)c2c(N)ncnc21` the value was 182 (active); for `CCCCCCCCCCCCCCCC(=O)OCC(COP(=O)(O)O)OC(=O)CCCCCCCCCCCCCCC` (stereo not given) [Dipalmitoylphosphatidic acid], 107 (inactive); for `CN(C)CCC(c1ccc(Cl)cc1)c1ccccn1.O=C(O)C=CC(=O)O` (single isomer, unassigned; (+)) [(+)-Chlorpheniramine maleate], 88.5 (inactive).

Values taken from the supplement of paper PMC7156485.
